Screening results: PubChem, several laboratories
Most compounds without a hit are left out; they make up all but 1% or so of the library.
PKA kinase inh: inhibitors of human PKA kinase activity, primary screen, biochemical, ATP-depletion luminescence, Kemptide substrate. cAMP-dependent protein kinase catalytic subunit alpha (Homo sapiens), P17612. PKA Kemptide phosphorylation, Kinase-Glo ATP luminescence. inhibition, % at 6 µM. actives 0.1% (n = 65,000). AID 524, 2006;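 active = inhibition above the screen-wide mean inhibition plus 3 SD, cut at about 21% in these data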
Cdc25B block: inhibitors of Cdc25B phosphatase catalytic domain, primary screen, biochemical, OMFP fluorescence; inhibition, %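 (compounds tested at 10 µM final in the well)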; actives 0.1% (n = 65,000); AID 368, 2006; recombinant Cdc25B, OMFP fluorescence Ex485/Em525; in the data active = inhibition above about 50%
ROCK2 inh: inhibitors of human ROCK2 kinase, primary screen, biochemical, high-throughput, luminescence; Rho-associated protein kinase 2 (Homo sapiens), O75116; inhibition, % at 6 µM; purified ROCK2, Kinase-Glo ATP depletion luminescence; actives 0.35% (n = 60,000);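 active = inhibition above the screen-wide mean inhibition plus 3 SD, cut at about 18% in these data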;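 also: plate controls were DMSO wells for no effect and Y-27632 control wells after no-enzyme background subtraction for full effect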
Target sequence (O75116 whole entry, looked up): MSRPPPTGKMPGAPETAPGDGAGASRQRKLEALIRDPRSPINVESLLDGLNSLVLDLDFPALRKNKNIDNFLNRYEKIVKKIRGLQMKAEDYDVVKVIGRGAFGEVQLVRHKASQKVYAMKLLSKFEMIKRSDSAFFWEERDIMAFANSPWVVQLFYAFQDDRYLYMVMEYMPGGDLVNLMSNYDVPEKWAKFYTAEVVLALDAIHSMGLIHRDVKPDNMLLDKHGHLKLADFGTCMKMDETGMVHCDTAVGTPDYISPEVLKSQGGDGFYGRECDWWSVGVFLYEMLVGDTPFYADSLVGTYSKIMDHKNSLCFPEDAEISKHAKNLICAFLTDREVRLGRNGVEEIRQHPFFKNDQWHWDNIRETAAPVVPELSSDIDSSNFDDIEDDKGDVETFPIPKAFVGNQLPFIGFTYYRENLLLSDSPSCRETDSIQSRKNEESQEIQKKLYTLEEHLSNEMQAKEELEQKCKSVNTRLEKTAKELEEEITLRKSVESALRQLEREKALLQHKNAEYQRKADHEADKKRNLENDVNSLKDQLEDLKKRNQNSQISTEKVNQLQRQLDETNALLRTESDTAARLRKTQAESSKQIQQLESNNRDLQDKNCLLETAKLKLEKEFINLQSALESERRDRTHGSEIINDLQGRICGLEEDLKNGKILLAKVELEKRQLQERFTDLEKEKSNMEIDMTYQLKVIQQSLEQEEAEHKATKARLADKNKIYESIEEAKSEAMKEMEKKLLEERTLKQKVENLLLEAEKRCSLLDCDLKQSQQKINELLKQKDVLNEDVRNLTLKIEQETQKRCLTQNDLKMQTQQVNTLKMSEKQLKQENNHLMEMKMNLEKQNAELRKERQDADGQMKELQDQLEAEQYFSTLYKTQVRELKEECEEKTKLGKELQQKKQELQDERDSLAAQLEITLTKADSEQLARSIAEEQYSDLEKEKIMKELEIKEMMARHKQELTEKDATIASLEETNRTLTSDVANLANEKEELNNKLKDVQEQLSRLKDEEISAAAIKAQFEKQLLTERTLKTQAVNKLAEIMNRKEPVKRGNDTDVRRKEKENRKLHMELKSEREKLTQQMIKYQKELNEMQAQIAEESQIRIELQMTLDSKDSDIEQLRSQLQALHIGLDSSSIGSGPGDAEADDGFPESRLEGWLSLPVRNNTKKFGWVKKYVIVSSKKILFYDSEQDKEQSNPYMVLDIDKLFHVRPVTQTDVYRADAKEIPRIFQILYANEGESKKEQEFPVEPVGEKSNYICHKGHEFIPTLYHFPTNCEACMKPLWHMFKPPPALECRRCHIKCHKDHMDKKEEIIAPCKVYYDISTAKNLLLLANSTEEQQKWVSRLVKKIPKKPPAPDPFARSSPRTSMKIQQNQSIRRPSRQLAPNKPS
MKP-1 inh: MKP-1 phosphatase inhibitors, primary screen, biochemical, in vitro. Dual specificity protein phosphatase 1 (Homo sapiens), P28562. actives 0.15% (n = 65,000). AID 374, 2006. recombinant MKP-1, OMFP hydrolysis fluorescence. inhibition, %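 (compounds tested at a single concentration somewhere between 10 and 100 µM)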;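 active = inhibition above about 50%, limit read from the data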;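 also: 0% = DMSO max control wells and 100% = wells with enzyme stopped by NaOH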
SKBR3 24h inh: SK-BR-3 proliferation inhibitors, primary screen, cell-based, human, 24 h; SK-BR-3 viability, CellTiter-Glo ATP luminescence; hits give low values; viability, % at 10 µM; actives 0.47% (n = 41,000); AID 847, 2007;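 active = viability at or below the median of all test compounds minus 3 SD, in both replicates if run twice, cut at about 45% in these data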;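 also: 100% = median untreated cell wells and 0% = median positive control drug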
Hsp90 inh: tumor Hsp90 inhibitors, primary screen, cell lysate, fluorescence polarization, NCI-N417 lysate. Heat shock protein HSP 90-alpha (Homo sapiens), P07900. Cy3B-geldanamycin FP displacement. inhibition, % at 30 µM. actives 0.35% (n = 64,000). AID 429, 2006;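 active = inhibition above 50%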;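 also: 0% = tracer plus lysate wells and 100% = tracer alone without lysate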
An asterisk follows results filed as active; . = not tested or not shown; ! = a repeat was not active.

SMILES	PKA kinase inh	Cdc25B block	ROCK2 inh	MKP-1 inh	SKBR3 24h inh	Hsp90 inh
COc1ccc2cc3c(N)c(C(=O)NCc4ccco4)sc3nc2c1	-5.8	0.1	19.5*	7.5	99.6	-3.5
CCOC(=O)C1=C(C)OC(N)=C(C(=O)OCC)C1c1cccnc1 (stereo unspecified)	6.0	4.1	2.1	-19.9	100.2	71.8*
CC(C)COCC(CN(Cc1ccccc1)c1ccccc1)N1CCCC1 (stereo unspecified)	.	.	.	.	.	64.2*
CCCc1nnc(NC(=O)c2cccc(OC)c2)s1	11.6	-11.4	5.9	7.2	90.6	-5.7
O=C(NC1=NCCS1)c1ccc(OCC2CCCO2)cc1 (stereo unspecified)	5.9	54.9*	2.4	0.9	.	0.8
C=CCn1c(COc2ccc(CC)cc2)nnc1SC/C(O)=C(\C#N)c1nc2ccccc2[nH]1	5.7	1.0	.	17.9	29.2*	-12.4
O=C(Nc1cccc2nsnc12)C1CC(=O)N(c2ccccc2)C1 (stereo unspecified)	-9.5	-2.4	-1.8	-24.0	42.4*	-2.0
Cc1cc(C)n(-c2nc3ccccc3c(=O)n2OCC(=O)OCc2ccccc2)n1	12.3	-5.2	5.0	3.0	138.9	-3.0
CCCn1c(NC(=O)c2cccc(S(=O)(=O)N3CCCC3)c2)nc2ccccc21	12.3	-10.4	32.0*	16.9	.	-5.2
CCOC(=O)c1sc2nc(NC(=O)c3cccs3)sc2c1C	6.4	2.6	-1.5	11.6	.	62.9*
CC(COc1ccccc1)N(CCCl)Cc1ccccc1 (stereo unspecified)	-8.7	-9.6	-4.8	-29.2	97.2	-1.5
CCn1cc(C(=O)Nn2cnnc2)c(=O)c2ccc(C)nc21	7.1	-13.3	19.6*	11.1	.	0.6
CN1CC(=O)N(CC(=O)Nc2ccc(N(C)C)cc2)c2ccccc2C1=O	11.0	-2.4	.	8.8	.	-2.8
Cn1c(=O)c(=O)n(C)c2cc(S(=O)(=O)N3CCCCCC3)ccc21	-0.7	23.9	3.6	3.4	70.5	-4.7
CCCn1nnc(NC(=O)c2ccc(Br)cc2)n1	9.0	-0.4	9.4	-1.0	88.8	0.9
O=C(CN1C(=O)COc2ccccc21)N1CCN(c2ccccc2F)CC1	5.9	-15.3	3.5	-5.6	.	-2.9
O=C1NCC(O)=C1C=NCCCO	11.3	-3.2	8.0	10.0	31.2*	-4.5
CCn1c(SCC(=O)C(C)(C)C)nnc1-c1ccccn1	6.4	-10.3	3.4	6.9	.	1.2
CCC(=O)N1CCc2cc(Br)cc(S(=O)(=O)N3CCN(C(=O)c4ccco4)CC3)c21	13.8	-0.8	.	13.8	88.1	.
COc1ccc(Nc2ccc3c(c2)=NC2(CCCCC2)[N+]=3[O-])cc1	.	13.1	.	16.5	3.2*	.
Cc1ccc(NC(=O)COC(=O)Cn2c(C)csc2=O)cc1C	9.9	-13.6	5.9	1.7	.	-1.7
O=c1[nH]cnc2[nH]ncc12	.	-2.7	.	74.5*	79.4	0.4
COc1ccc(CN=CC2=C(O)CNC2=O)cc1OC	6.3	-8.5	6.8	11.1	92.0	-1.7
O=C(NCc1ccc(F)cc1)c1noc2c1CCCCC2	9.6	-11.2	6.3	-5.6	78.6	-4.4
Cn1c(=O)c(NCCO)c2c3c(cccc31)C(=O)c1ccccc1-2	4.5	-4.1	.	-17.8	.	135.2*
SMILES	PKA kinase inh	Cdc25B block	ROCK2 inh	MKP-1 inh	SKBR3 24h inh	Hsp90 inh
COc1cc(OC)cc(-c2nnc(SCC(=O)N(C(C)C)C(C)C)o2)c1	-4.5	-4.7	-2.5	8.5	39.2*	-0.8
COC(=O)c1cccc2c1-c1ccccc1/C2=N/O	17.7	-2.3	19.5*	24.3	91.6	2.9
C=CCn1c(NC(=O)c2ccccc2Cl)c(C#N)c2nc3ccccc3nc21	-7.3	26.1	-7.7	20.0	90.4	60.9*
N#C/C(=C(/O)CSc1nnc(Cc2cccs2)n1C1CCCCC1)c1nc2ccccc2[nH]1	7.8	-0.3	.	51.6*	85.8	.
CNc1nc(C)nc(-n2nc(C)cc2C)n1	4.4	-14.8	2.8	3.6	90.1	-3.1
CCCCCCn1c(CN2CCN(Cc3ccccc3)CC2)nc2c1c(=O)n(C)c(=O)n2C	-7.2	-24.2	-6.2	32.0	73.9	-7.5
CC(C)c1cc(Nc2cccc(O)c2)cc(C(C)C)c1O	-1.5	8.5	4.0	23.0	.	72.1*
Cc1[nH]c2c(Cl)cccc2c(=O)c1CN1CCCC1	4.2	62.9*	1.4	-1.6	84.1	-1.3
COc1ccc2c3c(cccc13)NN=C2C	10.7	-4.6	-2.5	11.7	.	86.5*
Cc1ccc(OCCSc2nnc(NC(=O)c3ccco3)s2)cc1	6.7	5.6	2.8	0.6	73.2	-0.8
O=C1Nc2ccccc2C(O)(C(=O)N2CCCCC2)N1c1ccccc1 (stereo unspecified)	-2.6	-12.2	1.3	6.6	108.4	-4.8
O=c1c(-c2ccccc2)c(O)nc2ccccn12	0.3	-3.7	-4.0	-17.7	102.1	-1.8
CCC(NC(C)C)C(O)c1ccc(O)c(O)c1 (stereo unspecified)	-0.2	10.3	4.2	15.8	67.4	59.4*!
O=C(O)c1c[nH]c2ccc(S(=O)(=O)N3CCN(c4ccc(F)cc4)CC3)cc2c1=O	4.3	-5.2	.	9.2	.	-3.5
CS(=O)(=O)N(CC(=O)Nc1ccc2c(c1)OCO2)Cc1ccc(Cl)cc1	4.3	-12.3	0.1	4.8	89.6	35.1
CC1CNCCN1S(=O)(=O)c1cccc2cnccc12 (stereo unspecified)	46.0*	-18.1	107.1*	-14.3	74.7	-2.6
CN(CCO)c1ncnc2nc[nH]c12	15.2	-9.2	37.0*	5.9	.	1.8
COC(=O)CSc1ccccc1C(=O)OC	-3.7	-6.7	-0.6	-7.4	93.6	-7.2
O=C1Nc2ccccc2C12OCCO2	2.9	-20.9	2.0	24.8	.	-0.8
COc1ccccc1Cc1noc(COc2cccc(C)c2C)n1	-0.1	-6.0	1.3	1.9	83.9	-2.9
O=C(Nc1cccc(F)c1)c1cccnc1N1CCOCC1	1.5	10.6	1.1	-6.4	.	-3.9
COc1ccc(Cn2nnnc2C(c2cc3cc(C)ccc3[nH]c2=O)N2CCOCC2)cc1 (stereo unspecified)	7.9	-2.7	5.6	17.5	.	-3.4
C=CCn1c(NC(=O)c2ccccc2)c(C#N)c2nc3ccccc3nc21	-5.6	25.5	-5.2	36.2	.	63.0*
Cc1cc(Cl)ccc1NC(=O)CSc1nnc(-c2ccncc2)n1Cc1ccco1	-0.9	-14.0	.	13.9	39.2*	.
CCN(CC)c1nc(N)nc(NS(=O)(=O)c2ccc(Cl)cc2)n1	-8.4	2.7	-4.3	13.7	.	1.6
O=c1cc(CO)oc(CN2CCCC2)c1O	-7.7	1.4	-6.3	11.5	86.4	0.2
